Test results reported in PubChem BioAssay (NCI).
This is part of a sample that, as a whole, favours compounds with a hit. Of some 83,000 tested, about 20% had one in any assay.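 How to read the values: 0–100, growth inhibition (40 = 60% inhibited); 0, no net growth; -100 to 0, cell death (-40 = 40% of starting cells died; -100 = all dead).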 Active and inactive are the calls of the source. Rule for the calls: active = growth percent below 10; inactive = the rest.

Legend:
Test in all cases: NCI-60 one-dose screen, 48 h (100 = growth as untreated, 0 = no growth, -100 = all killed)
Settings in all cases: 10 µM unless noted
SR leukemia = system: SR leukemia
RPMI-8226 leukemia = system: RPMI-8226 leukemia
OVCAR-5 ovarian = system: OVCAR-5 ovarian
OVCAR-4 ovarian = system: OVCAR-4 ovarian
SK-OV-3 ovarian = system: SK-OV-3 ovarian
OVCAR-3 ovarian = system: OVCAR-3 ovarian
HS 578T breast = system: HS 578T breast
NCI/ADR-RES ovarian = system: NCI/ADR-RES ovarian
IGROV1 ovarian = system: IGROV1 ovarian
OVCAR-8 ovarian = system: OVCAR-8 ovarian

Measured: growth

COc1cc(-c2cc(/C=C3\CCCCC3=O)[nH]n2)cc(OC)c1OC
inactive: SR leukemia 49.2% | RPMI-8226 leukemia 86.4% | OVCAR-5 ovarian 103% | OVCAR-4 ovarian 95% | SK-OV-3 ovarian 128% | OVCAR-3 ovarian 104% | HS 578T breast 99.4% | NCI/ADR-RES ovarian 103%

COc1ccc(C2=CC(c3ccc(Oc4ccnc5cc(Cl)ccc45)c(OC)c3)c3c(nc(OC)[nH]c3=O)N2)cc1 (stereo not given)
inactive: SR leukemia 13.4% | RPMI-8226 leukemia 28.8% | OVCAR-5 ovarian 115% | OVCAR-4 ovarian 63.9% | SK-OV-3 ovarian 102% | IGROV1 ovarian 86.6% | OVCAR-3 ovarian 58% | HS 578T breast 97.1% | NCI/ADR-RES ovarian 71.1%

COc1ccc([N+](=O)[O-])c(/C=C/C(=O)c2ccccn2)c1
inactive: SR leukemia 26.5% | RPMI-8226 leukemia 52.6% | OVCAR-4 ovarian 72.2% | SK-OV-3 ovarian 96% | IGROV1 ovarian 60.8% | OVCAR-3 ovarian 86.1% | HS 578T breast 91.4%

CCN(Cc1ccc(CN(CC)C(=O)C(Cl)(Cl)Cl)cc1)C(=O)C(Cl)(Cl)Cl
inactive: SR leukemia 32.8% | RPMI-8226 leukemia 32.5% | OVCAR-5 ovarian 101% | OVCAR-4 ovarian 74.7% | SK-OV-3 ovarian 91.2% | IGROV1 ovarian 94.9% | OVCAR-3 ovarian 74.4% | HS 578T breast 89.7% | NCI/ADR-RES ovarian 86.6%

O=C(c1c[nH]c2ccccc12)C(Sc1nc2ccccc2c(=O)[nH]1)c1ccccc1 (stereo not given)
inactive: SR leukemia 67.9% | RPMI-8226 leukemia 91.1% | OVCAR-5 ovarian 88% | OVCAR-4 ovarian 95.9% | SK-OV-3 ovarian 104% | IGROV1 ovarian 19.1% | OVCAR-3 ovarian 96.6% | HS 578T breast 88.6% | NCI/ADR-RES ovarian 99.8%

CCC1CCc2nc3sc(C(=O)Nc4ccccc4C)c(N)c3cc2C1 (stereo not given)
active: RPMI-8226 leukemia 3.92%
inactive: SR leukemia 12.8% | OVCAR-5 ovarian 76.5% | OVCAR-4 ovarian 89% | SK-OV-3 ovarian 44.8% | IGROV1 ovarian 65.3% | HS 578T breast 49.4% | NCI/ADR-RES ovarian 18.4%

C=C1C(=O)O[C@H]2[C@H]1CC/C(COC(=O)NCc1cc(OC)c(OC)c(OC)c1)=C\CC[C@@]1(C)O[C@@H]21
inactive: RPMI-8226 leukemia 43.6% | OVCAR-4 ovarian 60.5% | SK-OV-3 ovarian 101% | OVCAR-3 ovarian 21.2% | HS 578T breast 71.5% | NCI/ADR-RES ovarian 110%
active: SR leukemia 4.5%

C=CCn1c(C)nc2ccc(Nc3nc(Nc4ccc(F)cc4)nc4ccccc34)cc21
inactive: SR leukemia 22.4% | OVCAR-8 ovarian 33.4% | OVCAR-5 ovarian 81.3% | OVCAR-4 ovarian 48.3% | SK-OV-3 ovarian 98.6% | IGROV1 ovarian 51.1% | OVCAR-3 ovarian 51.2% | HS 578T breast 54.4% | NCI/ADR-RES ovarian 38.4%

CC[C@H](C)[C@@H]1NC(=O)[C@H]([C@@H](C)O)NC(=O)C(Cc2ccccc2)NC(=O)[C@@H]2CCCN2C(=O)C(C(C)C)NC(=O)C(Cc2ccccc2)NC(=O)CNC(=O)[C@@H]2CCCN2C1=O (stereo not given in full)
inactive: SR leukemia 20.1% | OVCAR-5 ovarian 89.9% | OVCAR-4 ovarian 60% | SK-OV-3 ovarian 78.4% | IGROV1 ovarian 63.6% | OVCAR-3 ovarian 57.6% | HS 578T breast 59.2% | NCI/ADR-RES ovarian 64.5%
active: RPMI-8226 leukemia 7.56%

COc1cc(C2C3=C(COC3=O)Nc3c2ccc2c3CCCC2)cc2c1OCO2 (stereo not given)
inactive: OVCAR-8 ovarian 15.9% | OVCAR-5 ovarian 42.8% | OVCAR-4 ovarian 38% | IGROV1 ovarian 44.7% | HS 578T breast 81.8%
active: SR leukemia 7.47% | SK-OV-3 ovarian -8.93% | OVCAR-3 ovarian -53.1% | NCI/ADR-RES ovarian 3.82%

CC1(C)OC2COC3(C(=O)O)OC(C)(C)OC3C2O1 (stereo not given)
inactive: SR leukemia 121% | RPMI-8226 leukemia 109% | OVCAR-5 ovarian 90.1% | OVCAR-4 ovarian 116% | SK-OV-3 ovarian 103% | IGROV1 ovarian 109% | OVCAR-3 ovarian 108% | HS 578T breast 101% | NCI/ADR-RES ovarian 101%

C#CCN1C(=O)/C(=c2\sc3n(c2=O)NC2C(N=3)N(CC)C(=O)N2CC)c2ccccc21 (stereo not given)
inactive: SR leukemia 15.5% | RPMI-8226 leukemia 59.3% | OVCAR-4 ovarian 51.9% | IGROV1 ovarian 66% | OVCAR-3 ovarian 23.1% | HS 578T breast 56.6% | NCI/ADR-RES ovarian 41.7%

COc1cccc(/C=C2\SC(N3CCN(c4ccccn4)CC3)=NC2=O)c1
inactive: SR leukemia 89.7% | RPMI-8226 leukemia 85.8% | OVCAR-5 ovarian 113% | OVCAR-4 ovarian 110% | SK-OV-3 ovarian 111% | IGROV1 ovarian 103% | OVCAR-3 ovarian 100% | HS 578T breast 95.8% | NCI/ADR-RES ovarian 103%

Cc1ccc(S(=O)(=O)OC2COCOC2C(OS(=O)(=O)c2ccc(C)cc2)C2OCOCC2OS(=O)(=O)c2ccc(C)cc2)cc1 (stereo not given)
inactive: SR leukemia 96.2% | RPMI-8226 leukemia 107% | OVCAR-5 ovarian 101% | OVCAR-4 ovarian 118% | SK-OV-3 ovarian 107% | IGROV1 ovarian 110% | OVCAR-3 ovarian 110% | NCI/ADR-RES ovarian 110%

Cc1cc(C)c(NC(=O)c2sc3nc4c(cc3c2N)CN(Cc2ccccc2)CC4)c(C)c1
inactive: SR leukemia 10.1% | RPMI-8226 leukemia 20.9% | OVCAR-4 ovarian 31.6% | SK-OV-3 ovarian 23.9% | IGROV1 ovarian 24.1% | HS 578T breast 21% | NCI/ADR-RES ovarian 18.5%
active: OVCAR-3 ovarian -3.04%

CCNC(=O)CCCCC(=O)c1c(C)[nH]c(/C=C2\N=C(c3ccc[nH]3)C=C2OC)c1C
active: OVCAR-4 ovarian -59.4% | OVCAR-3 ovarian -77.9%
inactive: SR leukemia 45.6% | RPMI-8226 leukemia 51.6% | OVCAR-5 ovarian 66.3% | SK-OV-3 ovarian 57.7% | HS 578T breast 54.9% | NCI/ADR-RES ovarian 15.4%

COc1cc2nc(SCc3cc(OC)c(OC)c(OC)c3)n(Cc3ccccc3)c(=O)c2cc1OC
active: SR leukemia 6.25% | OVCAR-3 ovarian 6.2% | NCI/ADR-RES ovarian -15.8%
inactive: RPMI-8226 leukemia 54.8% | OVCAR-5 ovarian 53.7% | OVCAR-4 ovarian 44.2% | SK-OV-3 ovarian 29.8% | IGROV1 ovarian 39.2% | HS 578T breast 26.7%

O=S=Nc1ccc([N+](=O)[O-])cc1
inactive: SR leukemia 90.3% | RPMI-8226 leukemia 102% | OVCAR-5 ovarian 87.2% | OVCAR-4 ovarian 101% | SK-OV-3 ovarian 103% | IGROV1 ovarian 103% | OVCAR-3 ovarian 98.3% | HS 578T breast 95% | NCI/ADR-RES ovarian 99.4%

CCC(c1ccc(OC)cc1)C(CC)c1ccc(OCC[N+](C)(C)C)cc1 (stereo not given)
inactive: SR leukemia 53.9% | OVCAR-8 ovarian 51.4% | OVCAR-5 ovarian 91% | OVCAR-4 ovarian 63.4% | SK-OV-3 ovarian 87.7% | OVCAR-3 ovarian 34.6% | HS 578T breast 63.6% | NCI/ADR-RES ovarian 100%

CCN1C(=O)N(CC)C2Nn3c(s/c(=C\c4cccc(F)c4)c3=O)=NC21 (stereo not given)
inactive: SR leukemia 36.2% | RPMI-8226 leukemia 90.7% | OVCAR-5 ovarian 86.8% | OVCAR-4 ovarian 67.5% | SK-OV-3 ovarian 102% | IGROV1 ovarian 84.8% | OVCAR-3 ovarian 43% | HS 578T breast 75.5% | NCI/ADR-RES ovarian 30.6%

Oc1ccc(Cl)cc1-c1cc(-c2ccc(Cl)cc2)n[nH]1
inactive: SR leukemia 41.6% | RPMI-8226 leukemia 40.4% | OVCAR-5 ovarian 73.3% | OVCAR-4 ovarian 35% | SK-OV-3 ovarian 79% | IGROV1 ovarian 34.5% | HS 578T breast 81.5% | NCI/ADR-RES ovarian 65.1%

COc1ccc(OC)c(/C=C2\Oc3cc(OCCN4CCCC4)ccc3C2=O)c1
inactive: SR leukemia 56.6% | RPMI-8226 leukemia 93.5% | OVCAR-5 ovarian 94.5% | OVCAR-4 ovarian 98.5% | IGROV1 ovarian 95.8% | OVCAR-3 ovarian 101% | HS 578T breast 86.4% | NCI/ADR-RES ovarian 86.4%

O=[N+]([O-])c1cccc(-c2cc(-c3cc(Br)ccc3O)[nH]n2)c1
inactive: SR leukemia 19.7% | OVCAR-5 ovarian 55.4% | OVCAR-4 ovarian 16.3% | SK-OV-3 ovarian 30.6% | IGROV1 ovarian 13.7% | HS 578T breast 46.6% | NCI/ADR-RES ovarian 19.2%
active: RPMI-8226 leukemia -2.85% | OVCAR-3 ovarian 2.12%

O=C(O)c1cccc([N+](=O)[O-])c1/C=C/c1ccccc1
inactive: SR leukemia 85.2% | RPMI-8226 leukemia 105% | OVCAR-5 ovarian 108% | OVCAR-4 ovarian 83.2% | SK-OV-3 ovarian 94.6% | IGROV1 ovarian 94.8% | OVCAR-3 ovarian 103% | NCI/ADR-RES ovarian 103%

CS(=O)(=O)N(c1cc(-c2ccc3ncnc(Nc4cccc(Cl)c4)c3c2)cnc1Cl)S(C)(=O)=O
active: RPMI-8226 leukemia -6.09% | SK-OV-3 ovarian -11.1% | IGROV1 ovarian -38.3%
inactive: SR leukemia 22.8% | OVCAR-5 ovarian 12.1% | OVCAR-4 ovarian 43.3% | OVCAR-3 ovarian 11.1% | NCI/ADR-RES ovarian 42.2%

Nc1cccc2c1CN(C1CCC(=O)NC1=O)C2=O (stereo not given)
inactive: SR leukemia 71.8% | RPMI-8226 leukemia 109% | OVCAR-5 ovarian 95.6% | OVCAR-4 ovarian 105% | SK-OV-3 ovarian 93.1% | IGROV1 ovarian 29.8% | OVCAR-3 ovarian 108% | HS 578T breast 112% | NCI/ADR-RES ovarian 104%

CC/C=C\C[C@H](O)C/C=C1/C(=O)C(Cl)=C[C@@H]1C/C=C\CCCC(=O)O
inactive: SR leukemia 10.9% | RPMI-8226 leukemia 14.7% | OVCAR-5 ovarian 97.1% | OVCAR-4 ovarian 63.2% | SK-OV-3 ovarian 99.7% | IGROV1 ovarian 82.7% | OVCAR-3 ovarian 28.9% | HS 578T breast 75.9% | NCI/ADR-RES ovarian 57.1%

CCN1C(=S)N(CC)C2Nn3c(s/c(=C4\C(=O)N(C)c5ccccc54)c3=O)=NC21 (stereo not given)
inactive: SR leukemia 22.6% | RPMI-8226 leukemia 36.8% | OVCAR-5 ovarian 67.5% | OVCAR-4 ovarian 47.5% | IGROV1 ovarian 53.3% | OVCAR-3 ovarian 20.2% | HS 578T breast 48.8%
active: NCI/ADR-RES ovarian 6.63%

CCC(c1ccc(OC)cc1)C(CC)c1ccc(O)c(CN2CCCC2)c1 (stereo not given)
active: SR leukemia -43%
inactive: OVCAR-8 ovarian 36.7% | OVCAR-5 ovarian 63% | OVCAR-4 ovarian 31.7% | SK-OV-3 ovarian 34.5% | OVCAR-3 ovarian 20.3% | NCI/ADR-RES ovarian 18.7%

COc1cc(NC(=O)CSc2nc3ccc(C)cc3c(=O)n2-c2ccccc2)cc(OC)c1OC
inactive: SR leukemia 42.3% | RPMI-8226 leukemia 76.3% | OVCAR-5 ovarian 99.5% | OVCAR-4 ovarian 68.9% | SK-OV-3 ovarian 107% | IGROV1 ovarian 89.6% | OVCAR-3 ovarian 84.4% | NCI/ADR-RES ovarian 75.5%
